Our source for the binding signal values is publication PMC11006913.

Numbering of substitutions follows the chain as printed.

Common to all, as to experiment: PBM; 200 nM protein, PBS
Holding throughout (settings): dsDNA, one strand shown

For test [1], the target named is SHOX (Homo sapiens, UniProt O15266 103-189).
For test [2], the target named is T1, PAX4 (Homo sapiens, UniProt O43316 9-242, R200K).
T1 sequence: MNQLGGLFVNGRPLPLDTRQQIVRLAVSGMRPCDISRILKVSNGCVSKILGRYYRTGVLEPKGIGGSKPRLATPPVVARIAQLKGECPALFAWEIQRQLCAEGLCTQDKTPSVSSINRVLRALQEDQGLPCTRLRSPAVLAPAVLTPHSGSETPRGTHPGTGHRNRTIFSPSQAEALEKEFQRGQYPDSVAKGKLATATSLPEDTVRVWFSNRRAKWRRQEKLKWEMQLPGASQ

The target in test [3] is T2, PAX4 (Homo sapiens, UniProt O43316 9-242).
T2 sequence: T1 sequence with K192R

For test [4], the target named is MSX2 (Homo sapiens, UniProt P35548 130-214, R199I).
Sequence of MSX2 (Homo sapiens, UniProt P35548 130-214, R199I) (P35548 130-214 R199I): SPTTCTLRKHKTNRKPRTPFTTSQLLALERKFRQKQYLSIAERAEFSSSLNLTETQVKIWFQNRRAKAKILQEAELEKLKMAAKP
In test [5] the target is ALX1 (Homo sapiens, UniProt Q15699 118-204, L144V).
Sequence of ALX1 (Homo sapiens, UniProt Q15699 118-204, L144V) (Q15699 118-204 L144V): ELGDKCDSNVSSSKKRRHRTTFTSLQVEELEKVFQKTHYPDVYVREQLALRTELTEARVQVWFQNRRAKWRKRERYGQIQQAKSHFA
Test [6] concerns the target ALX3 (Homo sapiens, UniProt O95076 139-225, N203Q).
In test [7] the target is T3, PAX4 (Homo sapiens, UniProt O43316 9-242, R200Q).
T3 sequence: T1 sequence with K192Q

The target of test [8] is SHOX (Homo sapiens, UniProt O15266 103-189, R173C).
Sequence of SHOX (Homo sapiens, UniProt O15266 103-189, R173C) (O15266 103-189 R173C): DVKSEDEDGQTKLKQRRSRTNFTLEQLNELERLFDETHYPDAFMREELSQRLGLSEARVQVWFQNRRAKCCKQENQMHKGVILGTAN
Test [9] has as its target ALX1 (Homo sapiens, UniProt Q15699 118-204, L144R).
The target in test [10] is T4, PAX4 (Homo sapiens, UniProt O43316 9-242, F177V).
T4 sequence: T1 sequence with F169V, K192R

The target of test [11] is MSX2 (Homo sapiens, UniProt P35548 130-214).
Sequence of MSX2 (Homo sapiens, UniProt P35548 130-214) (P35548 130-214): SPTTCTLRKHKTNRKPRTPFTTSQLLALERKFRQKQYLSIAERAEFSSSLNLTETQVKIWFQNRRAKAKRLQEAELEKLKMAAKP
The target in test [12] is ALX3 (Homo sapiens, UniProt O95076 139-225).
Sequence of ALX3 (Homo sapiens, UniProt O95076 139-225) (O95076 139-225): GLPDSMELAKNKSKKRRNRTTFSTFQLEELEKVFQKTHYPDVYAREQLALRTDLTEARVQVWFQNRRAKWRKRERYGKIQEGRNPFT
In test [13] the target is T5, PAX4 (Homo sapiens, UniProt O43316 9-242, F177Y).
T5 sequence: T1 sequence with F169Y, K192R

Test [14] concerns the target ALX3 (Homo sapiens, UniProt O95076 139-225, L168Q).
Test [15] addresses ALX3 (Homo sapiens, UniProt O95076 139-225, L168V).
Test [16] has as its target MSX2 (Homo sapiens, UniProt P35548 130-214, F161Y).
The target in test [17] is T6, PAX4 (Homo sapiens, UniProt O43316 9-242, R227W).
T6 sequence: T1 sequence with K192R, R219W

For test [18], the target named is ALX1 (Homo sapiens, UniProt Q15699 118-204).
Sequence of ALX1 (Homo sapiens, UniProt Q15699 118-204) (Q15699 118-204): as the sequence (Q15699 118-204 L144V) above, with V27L counted along it
For test [19], the target named is ALX3 (Homo sapiens, UniProt O95076 139-225, N203S).
Sequence of ALX3 (Homo sapiens, UniProt O95076 139-225, N203S) (O95076 139-225 N203S): as the sequence (O95076 139-225) above, with N65S counted along it
A further test deals with HOXB9 (Homo sapiens, UniProt P17482 171-250).
Sequence of HOXB9 (P17482 171-250): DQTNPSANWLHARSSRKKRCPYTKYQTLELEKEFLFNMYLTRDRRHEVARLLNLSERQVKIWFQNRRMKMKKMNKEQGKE
The target of test [20] is HOXB6 (Homo sapiens, UniProt P17509 132-218, K202E).
Sequence of HOXB6 (Homo sapiens, UniProt P17509 132-218, K202E) (P17509 132-218 K202E): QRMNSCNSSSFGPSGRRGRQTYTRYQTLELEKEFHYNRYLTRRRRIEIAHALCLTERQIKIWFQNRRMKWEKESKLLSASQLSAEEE
Test [21] concerns the target HOXB6 (Homo sapiens, UniProt P17509 132-218).
Test [22] has as its target ALX4 (Homo sapiens, UniProt Q9H161 200-286).
The target of test [23] is ALX4 (Homo sapiens, UniProt Q9H161 200-286, Q225E).
Sequence of ALX4 (Homo sapiens, UniProt Q9H161 200-286, Q225E) (Q9H161 200-286 Q225E): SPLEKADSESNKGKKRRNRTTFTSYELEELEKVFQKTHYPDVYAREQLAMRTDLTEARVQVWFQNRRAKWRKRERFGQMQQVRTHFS
For test [24], the target named is PROP1 (Homo sapiens, UniProt O75360 56-141).
Sequence of PROP1 (Homo sapiens, UniProt O75360 56-141) (O75360 56-141): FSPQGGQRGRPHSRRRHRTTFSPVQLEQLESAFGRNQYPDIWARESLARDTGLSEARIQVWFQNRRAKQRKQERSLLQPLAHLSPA
Test [25] deals with PROP1 (Homo sapiens, UniProt O75360 56-141, R99H).
Sequence of PROP1 (Homo sapiens, UniProt O75360 56-141, R99H) (O75360 56-141 R99H): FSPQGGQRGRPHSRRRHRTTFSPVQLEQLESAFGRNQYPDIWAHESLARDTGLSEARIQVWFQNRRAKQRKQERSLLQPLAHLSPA
The target of test [26] is PROP1 (Homo sapiens, UniProt O75360 56-141, F88S).
Sequence of PROP1 (Homo sapiens, UniProt O75360 56-141, F88S) (O75360 56-141 F88S): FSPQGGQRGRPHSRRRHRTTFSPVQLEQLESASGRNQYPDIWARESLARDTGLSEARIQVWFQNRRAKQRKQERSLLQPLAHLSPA
In test [27] the target is HESX1 (Homo sapiens, UniProt Q9UBX0 95-180, R109Q).
Sequence of HESX1 (Homo sapiens, UniProt Q9UBX0 95-180, R109Q) (Q9UBX0 95-180 R109Q): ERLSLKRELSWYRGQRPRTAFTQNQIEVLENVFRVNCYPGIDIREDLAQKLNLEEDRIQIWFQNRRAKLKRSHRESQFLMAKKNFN
For test [28], the target named is HESX1 (Homo sapiens, UniProt Q9UBX0 95-180, P111T).
Sequence of HESX1 (Homo sapiens, UniProt Q9UBX0 95-180, P111T) (Q9UBX0 95-180 P111T): as the sequence (Q9UBX0 95-180 R109Q) above, with Q15R, P17T counted along it
In test [29] the target is HESX1 (Homo sapiens, UniProt Q9UBX0 95-180, F115L).
Sequence of HESX1 (Homo sapiens, UniProt Q9UBX0 95-180, F115L) (Q9UBX0 95-180 F115L): as the sequence (Q9UBX0 95-180 R109Q) above, with Q15R, F21L counted along it
Test [30] addresses PRRX1 (Homo sapiens, UniProt P54821 80-166, F113S).
In another test the target is PITX2 (Homo sapiens, UniProt Q99697 72-157).
In test [31] the target is PRRX1 (Homo sapiens, UniProt P54821 80-166).
Sequence of PRRX1 (Homo sapiens, UniProt P54821 80-166) (P54821 80-166): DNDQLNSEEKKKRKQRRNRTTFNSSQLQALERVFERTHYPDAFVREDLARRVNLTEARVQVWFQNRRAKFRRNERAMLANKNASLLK
Test [32] deals with HOXC10 (Homo sapiens, UniProt Q9NYD6 254-340).
Sequence of HOXC10 (Homo sapiens, UniProt Q9NYD6 254-340) (Q9NYD6 254-340): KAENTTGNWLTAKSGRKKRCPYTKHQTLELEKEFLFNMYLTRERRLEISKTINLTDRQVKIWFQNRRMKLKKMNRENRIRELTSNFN
Test [33] addresses HOXC10 (Homo sapiens, UniProt Q9NYD6 254-340, K271E).
Test [34] addresses NKX3-2 (Homo sapiens, UniProt P78367 192-278, P234S).
For test [35], the target named is NKX3-2 (Homo sapiens, UniProt P78367 192-278).
Sequence of NKX3-2 (Homo sapiens, UniProt P78367 192-278) (P78367 192-278): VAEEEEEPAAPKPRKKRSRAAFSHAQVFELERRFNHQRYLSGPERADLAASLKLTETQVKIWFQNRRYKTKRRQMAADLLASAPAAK

Sequence of ALX1 (Homo sapiens, UniProt Q15699 118-204, L144R) (Q15699 118-204 L144R): as the sequence (Q15699 118-204 L144V) above, with V27R counted along it
Sequence of MSX2 (Homo sapiens, UniProt P35548 130-214, F161Y) (P35548 130-214 F161Y): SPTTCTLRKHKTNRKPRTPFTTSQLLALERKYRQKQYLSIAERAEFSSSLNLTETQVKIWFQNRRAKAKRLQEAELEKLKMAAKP
Sequence of SHOX (Homo sapiens, UniProt O15266 103-189) (O15266 103-189): as the sequence (O15266 103-189 R173C) above, with C71R counted along it
Sequence of ALX3 (Homo sapiens, UniProt O95076 139-225, L168V) (O95076 139-225 L168V): as the sequence (O95076 139-225) above, with L30V counted along it
Sequence of ALX3 (Homo sapiens, UniProt O95076 139-225, L168Q) (O95076 139-225 L168Q): as the sequence (O95076 139-225) above, with L30Q counted along it
Sequence of ALX3 (Homo sapiens, UniProt O95076 139-225, N203Q) (O95076 139-225 N203Q): as the sequence (O95076 139-225) above, with N65Q counted along it
Sequence of NKX3-2 (Homo sapiens, UniProt P78367 192-278, P234S) (P78367 192-278 P234S): as the sequence (P78367 192-278) above, with P43S counted along it
Sequence of ALX4 (Homo sapiens, UniProt Q9H161 200-286) (Q9H161 200-286): as the sequence (Q9H161 200-286 Q225E) above, with E26Q counted along it
Sequence of PRRX1 (Homo sapiens, UniProt P54821 80-166, F113S) (P54821 80-166 F113S): as the sequence (P54821 80-166) above, with F34S counted along it
Sequence of HOXC10 (Homo sapiens, UniProt Q9NYD6 254-340, K271E) (Q9NYD6 254-340 K271E): as the sequence (Q9NYD6 254-340) above, with K18E counted along it
Sequence of HOXB6 (Homo sapiens, UniProt P17509 132-218) (P17509 132-218): as the sequence (P17509 132-218 K202E) above, with E71K counted along it

ACAAATTA: the binding signal with SHOX [1] was 11.4 upbm affinity estimate (log intensity, higher = more binding, comparable within an allelic series); with PAX4 [2] it was 11.7 upbm affinity estimate (log intensity, higher = more binding, comparable within an allelic series); in the test with PAX4 [3] it was 12.3 upbm affinity estimate (log intensity, higher = more binding, comparable within an allelic series); with MSX2 [4], 12 upbm affinity estimate (log intensity, higher = more binding, comparable within an allelic series); in the test with ALX1 [5], 11.3 upbm affinity estimate (log intensity, higher = more binding, comparable within an allelic series); with ALX3 [6], 8.4 upbm affinity estimate (log intensity, higher = more binding, comparable within an allelic series). Further, the binding signal with PAX4 [7] is 12.2 upbm affinity estimate (log intensity, higher = more binding, comparable within an allelic series); in the test with SHOX [8], 9.08 upbm affinity estimate (log intensity, higher = more binding, comparable within an allelic series); with ALX1 [9], 10.9 upbm affinity estimate (log intensity, higher = more binding, comparable within an allelic series); with PAX4 [10], 10.5 upbm affinity estimate (log intensity, higher = more binding, comparable within an allelic series); with MSX2 [11] it was 13.3 upbm affinity estimate (log intensity, higher = more binding, comparable within an allelic series); with ALX3 [12], 12.2 upbm affinity estimate (log intensity, higher = more binding, comparable within an allelic series). In addition, the binding signal in the test with PAX4 [13] was 11 upbm affinity estimate (log intensity, higher = more binding, comparable within an allelic series); with ALX3 [14], 10.1 upbm affinity estimate (log intensity, higher = more binding, comparable within an allelic series); with ALX3 [15], 9.54 upbm affinity estimate (log intensity, higher = more binding, comparable within an allelic series); with MSX2 [16], 12.9 upbm affinity estimate (log intensity, higher = more binding, comparable within an allelic series); in the test with PAX4 [17] it was 11 upbm affinity estimate (log intensity, higher = more binding, comparable within an allelic series); with ALX1 [18], 12 upbm affinity estimate (log intensity, higher = more binding, comparable within an allelic series). The binding signal in the test with ALX3 [19] is 8.51 upbm affinity estimate (log intensity, higher = more binding, comparable within an allelic series).

Consider GCGCCAGC, for which the binding signal in the test with SHOX [1] is 7.13 upbm affinity estimate (log intensity, higher = more binding, comparable within an allelic series); with MSX2 [4] it was 9.22 upbm affinity estimate (log intensity, higher = more binding, comparable within an allelic series); with SHOX [8] it was 6.97 upbm affinity estimate (log intensity, higher = more binding, comparable within an allelic series); with MSX2 [11] it was 9.48 upbm affinity estimate (log intensity, higher = more binding, comparable within an allelic series); with MSX2 [16], 9.39 upbm affinity estimate (log intensity, higher = more binding, comparable within an allelic series).

As for GATATGTA, the binding signal with SHOX [1] was 8.18 upbm affinity estimate (log intensity, higher = more binding, comparable within an allelic series); in the test with HOXB9, 9.76 upbm affinity estimate (log intensity, higher = more binding, comparable within an allelic series); in the test with SHOX [8], 7.81 upbm affinity estimate (log intensity, higher = more binding, comparable within an allelic series).

With GCAGAGCC, the binding signal in the test with SHOX [1] is 7.11 upbm affinity estimate (log intensity, higher = more binding, comparable within an allelic series); in the test with HOXB6 [20], 8.95 upbm affinity estimate (log intensity, higher = more binding, comparable within an allelic series); with SHOX [8], 7.16 upbm affinity estimate (log intensity, higher = more binding, comparable within an allelic series); with HOXB6 [21] it was 8.72 upbm affinity estimate (log intensity, higher = more binding, comparable within an allelic series).

For the sequence CAAATTAG, the binding signal with SHOX [1] is 11.8 upbm affinity estimate (log intensity, higher = more binding, comparable within an allelic series); with ALX4 [22] it was 13.6 upbm affinity estimate (log intensity, higher = more binding, comparable within an allelic series); in the test with PAX4 [2] it was 11.8 upbm affinity estimate (log intensity, higher = more binding, comparable within an allelic series); in the test with PAX4 [3] it was 12.4 upbm affinity estimate (log intensity, higher = more binding, comparable within an allelic series); with ALX4 [23], 12.4 upbm affinity estimate (log intensity, higher = more binding, comparable within an allelic series); with MSX2 [4] it was 12.1 upbm affinity estimate (log intensity, higher = more binding, comparable within an allelic series). Also, the binding signal was 11.3 upbm affinity estimate (log intensity, higher = more binding, comparable within an allelic series) with ALX1 [5]; 8.31 upbm affinity estimate (log intensity, higher = more binding, comparable within an allelic series) with ALX3 [6]; 12.3 upbm affinity estimate (log intensity, higher = more binding, comparable within an allelic series) in the test with PAX4 [7]; 9.26 upbm affinity estimate (log intensity, higher = more binding, comparable within an allelic series) with SHOX [8]; 10.9 upbm affinity estimate (log intensity, higher = more binding, comparable within an allelic series) in the test with ALX1 [9]; 10.4 upbm affinity estimate (log intensity, higher = more binding, comparable within an allelic series) in the test with PAX4 [10]. Further, the binding signal in the test with MSX2 [11] was 13.3 upbm affinity estimate (log intensity, higher = more binding, comparable within an allelic series); with ALX3 [12] it was 12.2 upbm affinity estimate (log intensity, higher = more binding, comparable within an allelic series); with PAX4 [13], 11 upbm affinity estimate (log intensity, higher = more binding, comparable within an allelic series); with PROP1 [24], 11.1 upbm affinity estimate (log intensity, higher = more binding, comparable within an allelic series); with PROP1 [25], 10.7 upbm affinity estimate (log intensity, higher = more binding, comparable within an allelic series); with ALX3 [14], 10.1 upbm affinity estimate (log intensity, higher = more binding, comparable within an allelic series). Moreover, the binding signal is 9.51 upbm affinity estimate (log intensity, higher = more binding, comparable within an allelic series) with ALX3 [15]; 7.47 upbm affinity estimate (log intensity, higher = more binding, comparable within an allelic series) with PROP1 [26]; 12.9 upbm affinity estimate (log intensity, higher = more binding, comparable within an allelic series) with MSX2 [16]; 11 upbm affinity estimate (log intensity, higher = more binding, comparable within an allelic series) with PAX4 [17]; 12.1 upbm affinity estimate (log intensity, higher = more binding, comparable within an allelic series) with ALX1 [18]; 8.39 upbm affinity estimate (log intensity, higher = more binding, comparable within an allelic series) in the test with ALX3 [19].

In the case of AATTAGGG, the binding signal with SHOX [1] is 11.7 upbm affinity estimate (log intensity, higher = more binding, comparable within an allelic series); with PAX4 [2], 11.6 upbm affinity estimate (log intensity, higher = more binding, comparable within an allelic series); with PAX4 [3] it was 12.2 upbm affinity estimate (log intensity, higher = more binding, comparable within an allelic series); with ALX1 [5], 11.4 upbm affinity estimate (log intensity, higher = more binding, comparable within an allelic series); with PAX4 [7] it was 11.8 upbm affinity estimate (log intensity, higher = more binding, comparable within an allelic series); in the test with SHOX [8] it was 9.29 upbm affinity estimate (log intensity, higher = more binding, comparable within an allelic series). Also, the binding signal in the test with ALX1 [9] is 10.8 upbm affinity estimate (log intensity, higher = more binding, comparable within an allelic series); in the test with PAX4 [10], 10.3 upbm affinity estimate (log intensity, higher = more binding, comparable within an allelic series); with PAX4 [13] it was 10.8 upbm affinity estimate (log intensity, higher = more binding, comparable within an allelic series); with HESX1 [27] it was 8.69 upbm affinity estimate (log intensity, higher = more binding, comparable within an allelic series); with PROP1 [25], 10.9 upbm affinity estimate (log intensity, higher = more binding, comparable within an allelic series); in the test with HESX1 [28], 10.1 upbm affinity estimate (log intensity, higher = more binding, comparable within an allelic series). Further, the binding signal with PAX4 [17] was 10.8 upbm affinity estimate (log intensity, higher = more binding, comparable within an allelic series); in the test with ALX1 [18], 12 upbm affinity estimate (log intensity, higher = more binding, comparable within an allelic series).

AATTAGAC: the binding signal is 11.4 upbm affinity estimate (log intensity, higher = more binding, comparable within an allelic series) with SHOX [1]; 11.7 upbm affinity estimate (log intensity, higher = more binding, comparable within an allelic series) in the test with PAX4 [2]; 12.2 upbm affinity estimate (log intensity, higher = more binding, comparable within an allelic series) in the test with PAX4 [3]; 12 upbm affinity estimate (log intensity, higher = more binding, comparable within an allelic series) with PAX4 [7]; 9.23 upbm affinity estimate (log intensity, higher = more binding, comparable within an allelic series) in the test with SHOX [8]; 10.6 upbm affinity estimate (log intensity, higher = more binding, comparable within an allelic series) with PAX4 [10]. The binding signal with PAX4 [13] was 11 upbm affinity estimate (log intensity, higher = more binding, comparable within an allelic series); with HESX1 [27], 8.68 upbm affinity estimate (log intensity, higher = more binding, comparable within an allelic series); in the test with HESX1 [29] it was 7.81 upbm affinity estimate (log intensity, higher = more binding, comparable within an allelic series); with PAX4 [17], 11 upbm affinity estimate (log intensity, higher = more binding, comparable within an allelic series).

On to CCCGGCAC, for which the binding signal is 7.01 upbm affinity estimate (log intensity, higher = more binding, comparable within an allelic series) with SHOX [1]; 9.16 upbm affinity estimate (log intensity, higher = more binding, comparable within an allelic series) with PRRX1 [30]; 7.81 upbm affinity estimate (log intensity, higher = more binding, comparable within an allelic series) with PITX2; 7.19 upbm affinity estimate (log intensity, higher = more binding, comparable within an allelic series) with SHOX [8]; 9.19 upbm affinity estimate (log intensity, higher = more binding, comparable within an allelic series) with PRRX1 [31].

As to ACGGGGCC, the binding signal was 7.07 upbm affinity estimate (log intensity, higher = more binding, comparable within an allelic series) with SHOX [1]; 10.1 upbm affinity estimate (log intensity, higher = more binding, comparable within an allelic series) with HOXC10 [32]; 7.17 upbm affinity estimate (log intensity, higher = more binding, comparable within an allelic series) with SHOX [8]; 10.1 upbm affinity estimate (log intensity, higher = more binding, comparable within an allelic series) with HOXC10 [33]; 10.8 upbm affinity estimate (log intensity, higher = more binding, comparable within an allelic series) with NKX3-2 [34]; 10.8 upbm affinity estimate (log intensity, higher = more binding, comparable within an allelic series) with NKX3-2 [35].
